Results filed as inconclusive are left out. Calls of active or inactive are those of the source. How the source made its calls, unless noted: active means hit-call score of the fitted dose curve at least 0.9, where 1 is the maximum; inactive means score below 0.9.
Legend:
[1] = CCTE_Shafer_MEA_acute_spike_number: CCTE's Neural Acute Assay for Total Number of Spikes, Shafer Lab (AID 2284008)
Summary of the method: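 Rat primary cortical neurons on 48-well MEA plates, DIV 13 or 15, at 37 C. 40 min baseline then 40 min with compound (0.03-40 uM); spikes detected at 8x rms noise, expressed as percent change from baseline.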

[2] = CCTE_Shafer_MEA_acute_burst_number: CCTE's Neural Acute Assay for Single-Electrode Bursts, Shafer Lab (AID 2284013)
Summary of the method: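 Primary rat cortical neurons on 16-electrode MEA wells, treated on DIV 13 or 15 with compound at 0.03-40 uM. Single-electrode burst count from 40-min recordings at 37 C before and after exposure; percent change from baseline per well, DMSO negative control.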

[3] = CCTE_Shafer_MEA_acute_burst_duration_mean: CCTE's Neural Acute Assay for Mean Burst Duration, Shafer Lab (AID 2284014);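 further: hits are decreases in mean burst duration relative to DMSO controls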
Summary of the method: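 Rat primary cortical neurons on 48-well MEA, treated at DIV 13 or 15 with 0.03-40 uM in at least 3 wells. Value is percent change in mean burst duration, comparing 40 min recordings at 37 C before and during exposure.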

[4] = CCTE_Shafer_MEA_acute_per_burst_spike_number_mean: CCTE's Neural Acute Assay for Average Number of Spikes Per Burst, Shafer Lab (AID 2284015);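 further: hits are decreases in mean spikes per burst versus baseline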
Summary of the method: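 Rat primary cortical neurons on 48-well MEAs (DIV 13 or 15) were treated with 0.03-40 uM compound at 37 C. Mean spikes per burst over 40 min were recorded before and after exposure and expressed as percent change from baseline, relative to DMSO.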

[5] = CCTE_Shafer_MEA_acute_interburst_interval_mean: CCTE's Neural Acute Assay for Mean Interburst Interval, Shafer Lab (AID 2284016);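 further: percent change of mean interburst interval versus each well's own pre-dose baseline; curves fitted for decrease in interburst interval relative to DMSO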
Summary of the method: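 Rat primary cortical neurons on 48-well MEAs at DIV 13 or 15 were exposed acutely to 0.03-40 uM. Spikes detected at 8x rms noise, 37 C. Mean interburst interval from 40 min recordings expressed as percent change from 40 min pre-treatment baseline.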

[6] = CCTE_Shafer_MEA_acute_burst_percentage_mean: CCTE's Neural Acute Assay for Percentage of Spikes in a Burst, Shafer Lab (AID 2284017)
Summary of the method: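 Primary rat cortical neurons on 48-well MEA plates, treated on DIV 13 or 15 at 0.03-40 uM. Spikes detected at 8x rms noise at 37C; percent change from 40-min baseline to 40-min post-dose recording, fitted versus DMSO.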

[7] = CCTE_Shafer_MEA_acute_burst_percentage_std: CCTE's Neural Acute Assay for Standard Deviation of Burst Percentage, Shafer Lab (AID 2284018);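 further: fitted in the negative direction so actives lower burst percentage SD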
Summary of the method: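 Rat primary cortical neurons on 48-well MEAs, DIV 13 or 15, 37 C. 40-min baseline then 40-min recording with compound (0.03-40 uM); well-level SD of per-electrode burst spike percentage, expressed as percent change from baseline.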

[8] = CCTE_Shafer_MEA_acute_per_network_burst_spike_number_mean: CCTE's Neural Acute Assay for Average Number of Spikes in a Network Burst, Shafer Lab (AID 2284019)
Summary of the method: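 Rat primary cortical neurons on 48-well MEA at DIV 13 or 15, 37 C; compounds 0.03-40 uM, at least three wells each. 40-min baseline then 40-min exposure recording; percent change in mean spikes per network burst.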

[9] = CCTE_Shafer_MEA_acute_per_network_burst_spike_number_std: CCTE's Neural Acute Assay for Standard Deviation of Number of Spikes in a Network Burst, Shafer Lab (AID 2284020);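 further: fitted for decrease in spike-number SD versus DMSO so actives lower it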
Summary of the method: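 Rat primary cortical neurons on 48-well MEA (16 electrodes/well), treated DIV 13 or 15 at 0.03-40 uM, ≥3 wells per compound. 40 min recordings at 37 C before and after dosing; value is percent change in network-burst spike-number SD, negative direction vs DMSO.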

[10] = CCTE_Shafer_MEA_acute_per_network_burst_electrodes_number_mean: CCTE's Neural Acute Assay for Mean Number of Electrodes in a Network Burst, Shafer Lab (AID 2284021);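 further: curves fitted for decreases only so hits reduce electrodes per burst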
Summary of the method: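 Rat primary cortical neurons on 48-well MEAs, DIV 13 or 15, were treated at 0.03-40 uM. Spikes were detected at 8x rms noise and recorded at 37 C. The mean electrodes per network burst in a 40 min exposure recording was expressed as percent change from a 40 min baseline.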

[11] = CCTE_Shafer_MEA_acute_network_burst_percentage: CCTE's Neural Acute Assay for Percentage of Network Bursts, Shafer Lab (AID 2284022);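 further: curves fitted for loss so actives lower network burst percentage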
Summary of the method: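 Rat primary cortical neuron networks on 48-well MEA plates, DIV 13 or 15, treated acutely with compound (0.03-40 uM, at least three wells). Percent of spikes within network bursts compared between 40-min recordings before and during exposure at 37 C, expressed as percent change.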

[12] = CCTE_Shafer_MEA_acute_cross_correlation_area: CCTE's Neural Acute Assay for Area of Cross Correlation, Shafer Lab (AID 2284024);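 further: curves fitted for loss of cross-correlation area so actives lower synchrony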
Summary of the method: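 Rat primary cortical neurons on 48-well MEA, DIV 13 or 15; compounds 0.03-40 uM. Baseline and post-exposure 40 min recordings at 37 C; percent change in area under pooled inter-electrode cross-correlation near zero lag, relative to DMSO.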

[13] = CCTE_Shafer_MEA_acute_cross_correlation_HWHM: CCTE's Neural Acute Assay for Cross Correlation at Half Width at Half Maximum, Shafer Lab (AID 2284026);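 further: spontaneous network firing of rat primary cortical neurons on multiwell microelectrode arrays; percent change per well from pre-dose baseline in spike cross-correlogram half width; hits are a decrease in cross-correlogram half width relative to DMSO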
Summary of the method: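 Rat primary cortical neurons on 48-well MEA plates; 40-min baseline and 40-min post-exposure recordings at 37 C on DIV 13 or 15, compounds 0.03-40 uM. Spikes detected at 8x rms noise; percent change in cross-correlogram HWHM per well vs baseline.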

[14] = CCTE_Shafer_MEA_acute_synchrony_index: CCTE's Neural Acute Assay for Synchrony, Shafer Lab (AID 2284027);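 further: network synchrony index of spontaneous spiking in primary rat cortical neurons on MEAs; fitted for loss of signal so actives lower synchrony relative to DMSO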
Summary of the method: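 Primary rat cortical neurons on 16-electrode MEA wells were recorded 40 min at baseline (DIV 13 or 15) and 40 min after compound (0.03-40 uM) at 37 C. Synchrony index (0-1) expressed as percent change from baseline, versus DMSO.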

[15] = CCTE_Shafer_MEA_dev_firing_rate_mean: CCTE's Neural Network Formation Assay for Mean Firing Rate, Shafer Lab (AID 2284031)
Summary of the method: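 Primary rat cortical neurons on 48-well, 16-electrode MEAs (PEI-coated, laminin at plating), exposed from day 0 with compound renewed at DIV 5 and 9. Spikes recorded DIV 5, 7, 9, 12; well-mean firing rate collapsed to trapezoidal AUC, loss-of-signal vs DMSO.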

[16] = CCTE_Shafer_MEA_dev_per_burst_spike_percent: CCTE's Neural Network Formation Assay for Percent of Spikes in a Burst, Shafer Lab (AID 2284032)
Summary of the method: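 Rat primary cortical neurons on 16-electrode MEA wells, dosed from plating day 0 for 12 days with renewal on DIV 5 and 9; spikes-in-bursts percentage averaged over bursting electrodes, collapsed as AUC across days 5, 7, 9, 12; loss direction versus DMSO.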

[17] = CCTE_Shafer_MEA_dev_active_electrodes_number: CCTE's Neural Network Formation Assay for Number of Active Electrodes, Shafer Lab (AID 2284040; active means hit-call score of the fitted dose curve at least 0.9, where 1 is the maximum)
Summary of the method: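 Rat cortical primary cultures, 1.5 x 10^5 cells/well, PEI-coated MEA, laminin drop. Continuous exposure DIV 0–12; full media/compound change DIV 5, 9. Readout: electrodes with mean firing ≥5 spikes/min; AUC across days; loss vs DMSO.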

[18] = CCTE_Shafer_MEA_dev_burst_rate: CCTE's Neural Network Formation Assay for Burst Rate, Shafer Lab (AID 2284042)
Summary of the method: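 Primary rat cortical neurons on PEI-coated 48-well MEA plates (laminin added with cells at plating) (16 electrodes/well), exposed from plating to day 12, dosing renewed at DIV 5 and 9. Burst rate averaged over active electrodes, recorded DIV 5, 7, 9, 12, summarized as AUC; loss versus DMSO.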

[19] = CCTE_Shafer_MEA_dev_bursting_electrodes_number: CCTE's Neural Network Formation Assay for Number of Bursting Electrodes, Shafer Lab (AID 2284043; active means hit-call score of the fitted dose curve at least 0.9, where 1 is the maximum)
Summary of the method: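 Primary rat cortical neurons plated on 16-electrode MEA wells, exposed from day 0 with compound renewed at DIV 5 and 9. Electrodes bursting ≥1 burst per 2 min counted on days 5, 7, 9 and 12; trapezoidal AUC across days, fitted for loss versus DMSO.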

[20] = CCTE_Shafer_MEA_dev_per_burst_interspike_interval: CCTE's Neural Network Formation Assay for Burst Interspike Interval, Shafer Lab (AID 2284044);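 further: mean spike spacing inside bursts as AUC over recordings on days 5 7 9 12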
Summary of the method: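 Primary rat cortical neurons on 48-well MEA plates, exposed from day 0 through day 12, treatment renewed at DIV 5 and 9. Within-burst interspike interval recorded days 5, 7, 9, 12, well-averaged, summarised as AUC; negative fit versus DMSO.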

[21] = CCTE_Shafer_MEA_dev_burst_duration_mean: CCTE's Neural Network Formation Assay for Mean Burst Duration, Shafer Lab (AID 2284045)
Summary of the method: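 Primary rat cortical neurons on 48-well 16-electrode MEA plates, exposed from day 0 with renewal at DIV 5 and 9; spontaneous activity recorded on days 5, 7, 9, 12. Well-mean burst duration across bursting electrodes, collapsed as trapezoidal AUC; DMSO baseline.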

Measured: outcome

O=C(O)CNCP(=O)(O)O
inactive: all assays above

Source: PubChem BioAssay (EPA / NIEHS)
